Data published in PubChem BioAssay (Tox21).
Where “and” joins values, the source holds several entries; their conditions need not be identical. Equal values may be shown once. Results filed as inconclusive are left out. Calls of active or inactive are those of the source. Unless noted, calls follow the shape of the dose curve; as a rule, active = well fitted curve in the direction sought with a large enough effect in the repeat runs; inconclusive = weak or mixed curves; inactive = no such curve, though single readings can be large; an effect the other way counts as inactive or inconclusive.

Experiments:
[1] = qHTS assay to identify small molecule agonists of H2AX (AID 1224845; active = well fitted activation curve with a large enough effect in the signal ratio in the repeat runs, not every such curve was filed as active; the % refers to the signal ratio)
How it was run: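 Wild-type CHO-K1 cells, plated overnight, exposed 3hr at 37C to 15 concentrations (0.76% DMSO final). Lysed, then HTRF anti-pH2AX (S139) cryptate and anti-H2AX-d2 antibodies, 24 hr room temperature; 665/620 nm emission read.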

[2] = qHTS assay to identify small molecule agonists of H2AX - cell viability counter screen (AID 1224847; calls by dose curve; also: nearly all actives have a fitted effect of over 30% in size; also: potency is read from the fitted curve at half-maximal effect)
How it was run: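 For this counter screen, overnight-attached CHO-K1 cells received test compounds (15 concentrations, 0.76% DMSO final); 3 hr later at 37C, CellTiter-Glo reagent was added and luminescence recorded after 30 min at room temperature.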

[3] = qHTS RealTime-Glo MT Cell Viability Assay in HepG2 cells - 24 hour (AID 1224867); also: nearly all actives have a fitted effect of over 50% in size; also: potency is read from the fitted curve at half-maximal effect
How it was run: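 Viability was tracked continuously by NanoLuc luminescence from prosubstrate reduced by living HepG2 cells, at successive time points over 40 h of compound exposure. Cells with reagent were preincubated 5 h at 37 °C before compound addition.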

[4] = qHTS RealTime-Glo MT Cell Viability Assay in HEK293 cells - 32 hour (AID 1224868); also: nearly all actives have a fitted effect of over 50% in size; also: potency is read from the fitted curve at half-maximal effect
How it was run: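 Viability tracked continuously by luminescence as live cells reduce a prosubstrate for NanoLuc; HEK293 cells preincubated 5 h, compound-treated at 37 C, and read at 0, 8, 16, 24, 32 and 40 h.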

[5] = A CellTox Green Cytotoxicity Assay to monitor cytotoxicity in HEK293 cells - 0 hour (AID 1224869); also: nearly all actives have a fitted effect of over 50% in size
How it was run: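 HEK293 cells premixed with CellTox Green dye were seeded at 600 cells/well and left 5 h at 37 C/5% CO2 before pin transfer of 23 nL compound in DMSO. Fluorescence from dye bound to dead-cell DNA was read during 40 h treatment.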

[6] = qHTS assay to identify small molecule agonists of the estrogen related receptor (ERR) signaling pathway from Tox21 library (AID 1224849; calls by dose curve; also: nearly all actives have a fitted effect of over 15% in size); settings: ERR reporter cell line, ONE-Glo luciferase, 18 h; at 92.4 µM (top of the series) unless noted
How it was run: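 ERR reporter cell line (NTP) seeded, rested 6 h at 37 C/5% CO2, then pinned with Tox21 compounds in DMSO. After 18 h at 37 C, ONE-Glo luciferase luminescence was read following 30 min at room temperature.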

[7] = qHTS assay to identify small molecule agonists of the hypoxia (HIF-1) signaling pathway - cell viability counter screen (AID 1224844; calls by dose curve; also: nearly all actives have a fitted effect of over 50% in size; also: potency is read from the fitted curve at half-maximal effect)
How it was run: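 HRE-bla ME-180 cells in medium with 0.5% dialyzed FBS were preincubated 5 hrs at 37C, exposed to compounds for 17 hrs, then viability was read as CellTiter-Glo luminescence after 30 min at room temperature, in the reporter wells.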

[8] = qHTS assay to identify small molecule agonists of the hypoxia (HIF-1) signaling pathway (AID 1224846; active = well fitted activation curve with a large enough effect in the signal ratio in the repeat runs, not every such curve was filed as active; the % refers to the signal ratio)
How it was run: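 HRE-bla ME-180 cells (beta-lactamase reporter under hypoxia response element) were plated at 2,000 cells/well in medium with 0.5% dialyzed FBS, rested 5 hrs, then given compounds in DMSO for 17 hrs at 37C, 5% CO2. Reporter induction was read with CCF4-AM FRET substrate.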

[9] = qHTS assay to identify small molecule antagonists of the estrogen related receptor (ERR) signaling pathway from Tox21 library (AID 1224848); also: nearly all actives have a fitted effect of over 50% in size; also: potency is read from the fitted curve at half-maximal effect
How it was run: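 Luminescent reporter read-out (ONE-Glo) from NTP's ERR cell line after 18 h treatment at 37 C with DMSO-dissolved Tox21 compounds; cells pre-plated 6 h beforehand at 2,000 per well.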
% is scaled to controls: 0 for no effect and ±100 for the full control effect.

II
inactive: Potency [1] | Potency [4] | Potency [5]
active: Potency [2] 80 µM | Potency [3] 15.5 µM

C=CC[C@]1(O)CC[C@H]2[C@@H]3CCC4=CC(=O)CCC4=C3C=C[C@@]21C
inactive: activity change, positive = activation [6] -61.2% [at 42.5 µM] | Potency [5]
active: Potency [2] 39.1 µM | Potency [4] 16.9 µM

CCO[C@H]1O[C@@H]2OC3(C)CC[C@H]4[C@H](C)CC[C@@H]([C@H]1C)[C@@]24OO3
active: Potency [9] 0.531 µM
inactive: Potency [7] | outcome [8] | Potency [2] | activity change, positive = activation [6] -53.8% [at 42.5 µM] | Potency [3] | Potency [4] | Potency [5]

CC1(C)CCC(Cc2ccc(Cl)cc2)C1(O)Cn1cncn1 (stereo unspecified)
active: Potency [2] 101 µM | Potency [9] 30.6 µM | Potency [4] 24.5 µM
inactive: Potency [1] | outcome [8] | activity change, positive = activation [6] -53.4% | Potency [3] | Potency [5]

CS/C(C)=N/OC(=O)N(C)SN(C)C(=O)O/N=C(\C)SC
inactive: Potency [1] | outcome [8] | activity change, positive = activation [6] -68.2% | Potency [5]
active: Potency [4] 49 µM

CN1C(=O)C(O)N=C(c2ccccc2)c2cc(Cl)ccc21 (stereo unspecified)
inactive: Potency [1] | Potency [2] | Potency [9] | activity change, positive = activation [6] -0.379% | Potency [3] | Potency [5]

COP(=S)(Oc1cc(Cl)c(Br)cc1Cl)c1ccccc1 (stereo unspecified)
inactive: Potency [1] | outcome [8] | activity change, positive = activation [6] -31.4% | Potency [3] | Potency [5]

CCCCCCCCCC(=O)O[C@H]1CC[C@H]2[C@@H]3CCC4=CC(=O)CC[C@@H]4[C@H]3CC[C@]12C
inactive: Potency [7] | Potency [1] | Potency [2] | Potency [3] | Potency [4] | Potency [5]

O=C(CBr)OCc1ccccc1
inactive: Potency [7] | outcome [8] | Potency [2] | Potency [3] | Potency [4] | Potency [5]

COC(=O)C(Br)CBr (stereo unspecified)
inactive: Potency [1] | Potency [2] | Potency [9] | activity change, positive = activation [6] -11.9% | Potency [3] | Potency [4] | Potency [5]

COC(N)=O
inactive: Potency [1] | outcome [8] | Potency [2] | Potency [3] | Potency [4] | Potency [5]

COP(=O)(OC)O/C(=C/Cl)c1cc(Cl)c(Cl)cc1Cl
active: Potency [9] 22.9 µM
inactive: Potency [7] | Potency [1] | activity change, positive = activation [6] -67.5% | Potency [3] | Potency [5]

O=C(O)C(F)(F)C(F)(F)C(F)(F)C(F)(F)C(F)(F)C(F)(F)C(F)(F)C(F)(F)C(F)(F)C(F)(F)F
inactive: Potency [1] | outcome [8] | Potency [2] | Potency [9] | activity change, positive = activation [6] 8.05% | Potency [3] | Potency [4] | Potency [5]

C/C(=C\c1ccccc1)[N+](=O)[O-]
active: Potency [7] 38.9 µM | Potency [9] 24.3 µM
inactive: outcome [8] | activity change, positive = activation [6] -68.3% | Potency [5]

O=C=Nc1ccc(Cl)cc1
inactive: Potency [1] | Potency [2] | Potency [3] | Potency [4] | Potency [5]

CCC(COC(=O)c1cc(OC)c(OC)c(OC)c1)(c1ccccc1)N(C)C (stereo unspecified)
inactive: Potency [7] | Potency [3] | Potency [5]

COCCOCCO
active: activity change, positive = activation [6] 18.2%
inactive: Potency [9] | Potency [3] | Potency [4] | Potency [5]

O=C(N[C@H](c1ccccc1)[C@@H]1CN2CCC1CC2)c1c(Cl)ccc(C(F)(F)F)c1Cl
active: Potency [2] 182 µM | Potency [9] 39.2 µM | Potency [4] 70.2 µM
inactive: Potency [7] | outcome [8] | activity change, positive = activation [6] -42.3% | Potency [5]

O=NN1CCNCC1
inactive: Potency [1] | outcome [8] | Potency [2] | Potency [3] | Potency [4] | Potency [5]

C[C@]12CC[C@H]3[C@@H](CCC4=CC(=O)CC[C@@H]43)[C@@H]1CC[C@@H]2OC(=O)CCC1CCCCC1
inactive: Potency [7] | outcome [8] | Potency [3] | Potency [4] | Potency [5]

O=C(CBr)c1ccccc1
inactive: Potency [7] | outcome [8] | Potency [2] | Potency [3] | Potency [4] | Potency [5]

Cc1ccc(-c2c(Cl)nc(C#N)n2S(=O)(=O)N(C)C)cc1
inactive: Potency [1] | outcome [8] | Potency [2] | Potency [3] | Potency [5]

C/C=C/C=O
inactive: Potency [1] | outcome [8] | Potency [2] | Potency [3] | Potency [4] | Potency [5]

CCCCC(O)(Cn1cncn1)c1ccc(Cl)cc1Cl (stereo unspecified)
active: Potency [2] 113 µM | Potency [9] 38.5 µM | Potency [4] 38.9 µM
inactive: Potency [1] | outcome [8] | activity change, positive = activation [6] -59.1% | Potency [5]

CC(C)(C)C(O)C(Oc1ccc(Cl)cc1)n1cncn1 (stereo unspecified)
inactive: Potency [1] | outcome [8] | Potency [2] | Potency [3] | Potency [5]
active: Potency [4] 12.3 µM

[CH3][Sn]([CH3])([Cl])[Cl]
inactive: Potency [1] | activity change, positive = activation [6] -70.4% and -43.3% | Potency [3] | Potency [5]
active: Potency [9] 69.7 µM and 61.1 µM

CCOP(=S)(OCC)Oc1cc(Cl)c(Br)cc1Cl
inactive: Potency [7] | outcome [8] | Potency [3] | Potency [4] | Potency [5]
